Results: PubChem BioAssay AID1159580 (chemical genetic matrix, 2015)
Values joined by “and” are separate entries in the source; they are usually repeats but may differ in a detail not shown here. Equal entries are not always repeated. Out of some 5,500 compounds screened, about 2,000 (36%) were called active. Not shown: some 18% with an inconclusive outcome. Rule as the data show it: active = normalized growth mostly below about 0.91 (no sharp cut-off); inconclusive = no clear call, values can overlap the other calls; inactive = mostly above about 0.92. Some of the results follow.

Test: chemical genetic growth profiling, strain panel (AID 1159580);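 also: tested at 20 µM; growth read once vehicle control cultures reached saturation at 30 °C; 1 = growth at the plate median or of vehicle wells; lower values mean less growth of the strain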
Settings: S. cerevisiae deletion strains, growth OD

Measured: normalized growth

CC(C)[N+](C)(CCC(C(N)=O)(c1ccccc1)c1ccccc1)C(C)C
inactive: locus YAL013W, strain DEP1, active compounds read low 1.01 | locus YAL021C, strain ccr4, active compounds read low 0.997 | locus YAL026C, strain drs2, active compounds read low 0.999 | locus YAL030W, strain snc1, active compounds read low 0.993 | locus YBL061C, strain skt5, active compounds read low 0.992 | locus YBR009C, strain hhf1, active compounds read low 0.994 | locus YBR021W, strain FUR4, active compounds read low 1 | locus YBR023C, strain chs3, active compounds read low 0.979 | locus YBR171W, strain sec66, active compounds read low 0.987 | locus YBR229C, strain ROT2, active compounds read low 1.01 | locus YBR231C, strain swc5, active compounds read low 0.991 | locus YBR279W, strain paf1, active compounds read low 0.97 | locus YCL011C, strain gbp2, active compounds read low 0.966 | locus YCL016C, strain dcc1, active compounds read low 0.953 | locus YCL029C, strain bik1, active compounds read low 1 | locus YCL061C, strain MRC1, active compounds read low 0.97 | locus YCL069W, strain vba3, active compounds read low 0.993 | locus YCR088W, strain abp1, active compounds read low 0.986 | locus YDL005C, strain med2, active compounds read low 0.996 | locus YDL035C, strain GPR1, active compounds read low 1.01 | locus YDL040C, strain nat1, active compounds read low 0.996 | locus YDL074C, strain BRE1, active compounds read low 1.01 | locus YDL101C, strain DUN1, active compounds read low 1.01 | locus YDL185W, strain tfp1, active compounds read low 0.996 | locus YDL192W, strain arf1, active compounds read low 1 | locus YDR001C, strain nth1, active compounds read low 0.987 | locus YDR069C, strain doa4, active compounds read low 1 | locus YDR101C, strain arx1, active compounds read low 0.999 | locus YDR137W, strain rgp1, active compounds read low 0.987 | locus YDR150W, strain NUM1, active compounds read low 1.01 | locus YDR159W, strain sac3, active compounds read low 0.997 | locus YDR162C, strain NBP2, active compounds read low 1 | locus YDR195W, strain ref2 1.02 | locus YDR297W, strain sur2, active compounds read low 0.991 | locus YDR318W, strain mcm21, active compounds read low 0.999 | locus YDR334W, strain swr1, active compounds read low 0.981 | locus YDR335W, strain msn5, active compounds read low 0.99 | locus YDR388W, active compounds read low 1 | locus YDR392W, strain spt3, active compounds read low 0.9 | locus YDR502C, strain sam2, active compounds read low 0.986 | locus YEL003W, strain gim4, active compounds read low 1.01 | locus YEL037C, strain rad23, active compounds read low 0.987 | locus YEL061C, strain CIN8 (second series), active compounds read low 0.988 | locus YEL061C, strain CIN8, active compounds read low 0.999 | locus YER015W, strain faa2, active compounds read low 0.995 | locus YER016W, strain bim1, active compounds read low 0.998 | locus YER110C, active compounds read low 1 | locus YER111C, strain swi4, active compounds read low 0.981 | locus YER155C, strain BEM2 (second series), active compounds read low 1 | locus YER155C, strain BEM2, active compounds read low 1.02 | locus YER167W, strain BCK2, active compounds read low 0.999 | locus YFR010W, strain ubp6, active compounds read low 0.986 | locus YGL078C, strain dbp3, active compounds read low 0.996 | locus YGL086W, strain mad1, active compounds read low 1 | locus YGL167C, strain pmr1, active compounds read low 0.989 | locus YGL173C, strain kem1, active compounds read low 0.998 | locus YGL227W, strain vid30, active compounds read low 0.98 | locus YGL240W, strain doc1, active compounds read low 1 | locus YGL248W, strain PDE1, active compounds read low 1 | locus YGL253W, strain hxk2, active compounds read low 0.983 | locus YGR135W, strain pre9, active compounds read low 0.978 | locus YGR252W, strain gcn5, active compounds read low 0.896 | locus YHR013C, strain ard1, active compounds read low 0.961 | locus YHR027C, strain rpn1, active compounds read low 0.997 | locus YHR030C, strain SLT2, active compounds read low 0.998 and 1 | locus YHR079C, strain IRE1 (second series), active compounds read low 0.998 | locus YHR079C, strain IRE1, active compounds read low 0.994 | locus YHR094C, strain hxt1, active compounds read low 0.995 | locus YHR129C, strain ARP1, active compounds read low 1.01 | locus YHR142W, strain chs7, active compounds read low 0.939 | locus YHR200W, strain rpn10, active compounds read low 1 | locus YIL066C, strain RNR3, active compounds read low 1.01 | locus YIL073C, strain SPO22, active compounds read low 0.988 | locus YIL125W, strain kgd1, active compounds read low 0.993 | locus YIR030C, strain dcg1, active compounds read low 1.02 | locus YJL092W, strain hpr5, active compounds read low 0.986 | locus YJL095W, strain BCK1 (second series), active compounds read low 0.988 | locus YJL095W, strain BCK1, active compounds read low 1.01 | locus YJL115W, strain asf1, active compounds read low 0.993 | locus YJL129C, strain trk1, active compounds read low 0.991 | locus YJL134W, strain LCB3, active compounds read low 1.02 | locus YJL154C, strain vps35, active compounds read low 1 | locus YJL164C, strain tpk1, active compounds read low 0.987 | locus YJL166W, strain qcr8, active compounds read low 0.972 | locus YJL168C, strain set2, active compounds read low 0.99 | locus YJL187C, strain SWE1 (second series), active compounds read low 1.01 | locus YJL187C, strain SWE1, active compounds read low 1 | locus YJR043C, strain POL32, active compounds read low 1.01 | locus YJR066W, strain TOR1, active compounds read low 0.943 | locus YKL009W, strain mrt4, active compounds read low 1 | locus YKL068W, active compounds read low 0.998 | locus YKL085W, strain MDH1 (second series), active compounds read low 0.995 | locus YKL085W, strain MDH1, active compounds read low 0.995 | locus YKL160W, strain elf1, active compounds read low 0.961 | locus YKL190W, strain CNB1, active compounds read low 0.98 | locus YKR001C, strain vps1, active compounds read low 0.997 | locus YKR026C, strain gcn3, active compounds read low 0.998 | locus YKR091W, strain srl3, active compounds read low 0.992 | locus YLL001W, strain dnm1, active compounds read low 0.96 | locus YLL026W, active compounds read low 0.99 | locus YLL041C, strain sdh2, active compounds read low 0.995 | locus YLR027C, strain aat2, active compounds read low 0.994 | locus YLR039C, strain RIC1, active compounds read low 1.07 | locus YLR058C, strain SHM2, active compounds read low 1.01 | locus YLR102C, strain apc9, active compounds read low 0.999 | locus YLR113W, strain HOG1, active compounds read low 1.04 | locus YLR221C, strain rsa3, active compounds read low 0.972 | locus YLR258W, strain gsy2, active compounds read low 0.98 | locus YLR262C, strain YPT6 (second series), active compounds read low 1 | locus YLR262C, strain YPT6, active compounds read low 1.03 | locus YLR268W, strain sec22, active compounds read low 0.987 | locus YLR320W, strain mms22, active compounds read low 0.971 | locus YLR330W, strain CHS5, active compounds read low 1.01 | locus YLR342W, strain FKS1 (second series), active compounds read low 1.02 | locus YLR342W, strain FKS1, active compounds read low 0.994 | locus YLR357W, strain rsc2, active compounds read low 0.971 | locus YLR370C, strain arc18, active compounds read low 0.975 | locus YLR371W, strain rom2, active compounds read low 0.981 | locus YLR384C, strain iki3, active compounds read low 0.991 | locus YLR418C, strain cdc73, active compounds read low 0.923 | locus YML016C, strain PPZ1, active compounds read low 1.01 | locus YML032C, strain rad52, active compounds read low 0.993 | locus YML120C, strain ndi1, active compounds read low 0.946 | locus YML124C, strain tub3, active compounds read low 0.993 | locus YMR058W, strain fet3, active compounds read low 0.998 | locus YMR078C, strain ctf18, active compounds read low 1 | locus YMR125W, strain sto1, active compounds read low 0.978 | locus YMR129W, active compounds read low 0.996 | locus YMR205C, strain PFK2, active compounds read low 0.974 | locus YMR223W, strain ubp8, active compounds read low 0.987 | locus YMR231W, strain pep5, active compounds read low 1 | locus YMR307W, strain GAS1, active compounds read low 0.9 | locus YNL067W, strain RPL9B, active compounds read low 0.997 | locus YNL071W, strain lat1, active compounds read low 0.983 | locus YNL128W, strain TEP1, active compounds read low 1.01 | locus YNL153C, strain GIM3, active compounds read low 1.01 | locus YNL183C, strain NPR1, active compounds read low 0.964 | locus YNL209W, strain ssb2, active compounds read low 0.986 | locus YNL233W, strain BNI4, active compounds read low 1.01 | locus YNL248C, strain rpa49, active compounds read low 0.992 | locus YNL250W, strain rad50, active compounds read low 0.987 | locus YNL271C, strain bni1, active compounds read low 1 | locus YNL298W, strain CLA4, active compounds read low 1 | locus YNL307C, strain MCK1, active compounds read low 0.988 | locus YNL322C, strain KRE1 (second series), active compounds read low 0.966 | locus YNR049C, strain mso1, active compounds read low 0.995 | locus YNR052C, strain pop2, active compounds read low 0.995 | locus YOL012C, strain htz1 0.833 | locus YOL147C, strain pex11, active compounds read low 1 | locus YOR001W, strain rrp6, active compounds read low 1.03 | locus YOR061W, strain CKA2, active compounds read low 1.01 | locus YOR069W, strain VPS5, active compounds read low 1.01 | locus YOR070C, strain gyp1, active compounds read low 1 | locus YOR080W, strain dia2, active compounds read low 1 | locus YOR083W, strain WHI5, active compounds read low 0.963 | locus YOR106W, strain vam3, active compounds read low 0.976 | locus YOR136W, strain idh2, active compounds read low 0.985 | locus YOR144C, strain elg1, active compounds read low 1 | locus YOR184W, strain ser1, active compounds read low 0.979 | locus YOR231W, strain MKK1, active compounds read low 0.972 | locus YOR265W, strain rbl2, active compounds read low 0.994 | locus YOR270C, strain vph1, active compounds read low 0.984 | locus YOR290C, strain snf2, active compounds read low 0.923 | locus YOR316C, strain cot1, active compounds read low 1.01 | locus YPL051W, strain arl3, active compounds read low 0.998 | locus YPL055C, strain LGE1, active compounds read low 0.991 | locus YPL078C, strain atp4, active compounds read low 0.974 | locus YPL106C, strain sse1, active compounds read low 0.961 | locus YPL240C, strain hsp82, active compounds read low 1 | locus YPL256C, strain CLN2, active compounds read low 1 | locus YPR119W, strain clb2, active compounds read low 0.991 | locus YPR141C, strain kar3, active compounds read low 0.993 | locus YPR163C, strain tif3, active compounds read low 0.998 | locus YPR167C, strain met16, active compounds read low 0.979 | strain wtn01, active compounds read low 0.98
